# TIM10 inh: TIM10 yeast growth inhibition | inhibition, % at 10 µM | S. cerevisiae TIM10 strain growth, BacTiter-Glo luminescence, 24 h | AID 463195 | 330,000 tested, 1.4% active;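 active = inhibition of 40% or more at the single tested concentration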;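 also: wild-type TIM10 isogenic control strain grown at permissive 25 °C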
# tim10-1 inh: inhibits growth of tim10-1 mutant yeast; S. cerevisiae tim10-1 ts strain growth, BacTiter-Glo, 24 h; inhibition, % at 20 µM; 330,000 tested, 2.2% active;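 active = inhibition of at least 40%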;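 also: mutant grown at 25 °C; 0% = DMSO wells with yeast and 100% = wells holding no yeast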
# tim23-1 inh: inhibits growth of tim23-1 mutant yeast; inhibition, % at 20 µM; 330,000 tested, 1.3% active; S. cerevisiae tim23-1 growth, BacTiter-Glo luminescence, 24 h; AID 463212;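 active = growth inhibition of the mutant yeast at or above 50%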;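 also: temperature-sensitive mutant grown at 25 °C; plate controls were DMSO-treated mutant yeast for no effect and medium wells lacking yeast for full effect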
# PfHsp90 set2: inhibits growth of yeast expressing Plasmodium falciparum Hsp90 | inhibition, % at 9.4 µM | 310,000 tested, 0.32% active | AID 504621 | S. cerevisiae expressing PfHsp90, BacTiter-Glo ATP, 48 h; yeast lacking PDR1 and PDR3 efflux regulators;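 active = every replicate shows inhibition above about 80%, whatever the replicate mean, limit read from the data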;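 also: 0% = DMSO neutral controls and 100% = 20 µM radicicol positive controls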
# NLRP3 yeast inh: NALP3 inhibition in yeast; AID 2825; Yeast reconstituted NLRP3/ASC/caspase-1, beta-gal luminescence, 24 h; 330,000 tested, 0.39% active; inhibition, % at 10 µM;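 active = inhibition of 50% or more; inactive = inhibition below 50%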;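 also: plate controls were induced DMSO wells for no effect and uninduced yeast grown without galactose for full effect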
# SKKanGAS inh: inhibitors of SKKanGAS S. pyogenes growth in kanamycin (SK-promoter or general growth effect); AID 1662; 300,000 tested, 1.3% active; inhibition, % at 7.5 µM; BacTiter-Glo, 6 h;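 active = mean replicate score, as percent of positive control median, at least 50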;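 also: strain carries kanamycin resistance gene driven by streptokinase promoter and grows in 40 µg/ml kanamycin; loss of luminescence reflects streptokinase promoter inhibition or plain growth inhibition; 0% = median of DMSO wells and 100% = positive control at its reference dose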
# tim10-1 confirm: tim10-1 yeast growth inhibition, confirmed. shares compounds with tim10-1 inh. S. cerevisiae tim10-1 ts strain growth, BacTiter-Glo, 24 h. inhibition, % at 20 µM. 7,400 tested, 56% active;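 active = inhibition of yeast growth at or above a set limit in either of two repeat tests at 20 µM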;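 also: tim10-1 mutant grown at permissive 25 °C to find synthetic lethal compounds; 0% = DMSO yeast wells and 100% = medium wells without yeast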
# * = called active by the depositor; ? = inconclusive; / = no result given. Compounds with a hit are over-represented: about 4.6% of the library has one in this group of screens.
SMILES,TIM10 inh,tim10-1 inh,tim23-1 inh,PfHsp90 set2,NLRP3 yeast inh,SKKanGAS inh,tim10-1 confirm
O=c1[nH]c(NNC(=S)NCc2ccccc2)nc2c1C1(CCCCC1)Cc1ccccc1-2,32,43*,21,/,4,101*,30
Cc1ccc(Cl)cc1NC(=S)NN,9,25,12,-18,9,20,/
O=C(CCNC(=O)c1ccccc1Cl)Nc1nccs1,12,3,-8,-13,1,-7,/
O=C(NC(=S)Nc1ccccc1N1CCCC1)c1ccccc1[N+](=O)[O-],/,/,/,-5,/,6,/
Cc1ccc(-c2csc3ncnc(Oc4ccc5c(C)cc(=O)oc5c4)c23)cc1,13,23,13,-23,25,12,/
COc1ccc(S(=O)(=O)Cc2ccc(C(=O)N3CCN(c4cc(C)ccc4C)CC3)o2)cc1,12,45*,29,-4,8,7,-5
COc1c(C)cc(Br)cc1C(=O)Nc1cccc(NC(=O)c2ccco2)c1,36,42*,42,-1,26,26,36*
O=C(CN1C(=O)NC2(CCCC2)C1=O)N1CCc2ccccc2C1,-3,11,4,-1,12,-1,/
Cc1ccc(CN2CCC(n3nccc3NC(=O)CCOc3ccccc3)CC2)cc1C,-2,13,6,-6,11,-1,/
O=C(NC1=C(Nc2ccc(Cl)cc2)C(=O)c2ccccc2C1=O)c1ccccc1,21,9,10,-57,38,42,/
CCOc1ccc(/C=C2/C(=O)N(c3ccc(OC)cc3)C(=S)N2CC(=O)OC)cc1OCC,31,41*,40,-8,15,1,30
CCOC(=O)C1=C(CSc2nc(-c3ccncc3)ccc2C#N)OC(N)=C(C#N)C1c1ccc(OC)cc1 (configuration not stated),21,45*,48,15,12,7,23
CCN1c2ccccc2-c2nc3ccccc3n2C1c1cccs1 (configuration not stated),27,40*,38,-34,26,4,17
O=C(O)CN1C(=O)/C(=C\C(Br)=C\c2ccccc2)SC1=S,29,43*,21,-8,9,-4,35*
O=C(Nn1c(COc2ccccc2)nc2ccccc2c1=O)C(Cl)(Cl)Cl,28,40*,31,-2,12,6,32*
Brc1ccccc1-c1nnc2sc(-c3ccc4c(c3)OCCO4)nn12,34,49*,42,/,17,8,24
O=C(NCCOc1ccc(Cl)cc1)C1CC(=O)N(c2ccc3c(c2)OCCO3)C1 (configuration not stated),10,-8,21,-11,2,/,/
O=C(NCC1COc2ccccc2O1)c1cc(S(=O)(=O)N2CCOCC2)ccc1F (configuration not stated),-1,14,10,/,13,/,/
Nc1ncnc2c1ncn2[C@@H]1O[C@H](CNS(=O)(=O)c2cc3ccccc3s2)[C@@H](O)[C@H]1O,-10,7,25,9,/,/,/
CCOc1c(C=C(C#N)C#N)c2ccccc2n1CC,7,42*,41,1,19,0,27
c1ccc2sc(N3CCCN(Cc4nc(-c5cnccn5)no4)CC3)nc2c1,12,16,18,71,9,4,/
N/C(=N\OC(=O)COc1ccc(Cl)cc1)c1ccc(Cl)cc1,25,27,9,7,4,-3,/
Cc1ccc2cccc(OCc3ccc(Br)cc3)c2n1,40,44*,39,3,40,2,17
COc1ccc(CCNC(=O)C2CCCN(S(=O)(=O)c3ccc(F)cc3)C2)cc1OC (configuration not stated),11,25,13,-9,18,1,/
Cc1cccc(/C(N)=N/OC(=O)COc2ccc(Cl)cc2)c1,21,50*,27,/,26,/,46*
SMILES,TIM10 inh,tim10-1 inh,tim23-1 inh,PfHsp90 set2,NLRP3 yeast inh,SKKanGAS inh,tim10-1 confirm
Cc1cccc(-c2onc3ccc(C(=O)/C=C/N(C)C)cc23)c1,12,48*,27,?,27,8,28
O=C1C=C(Nc2ccccc2)C(=O)c2ccccc21,14,19,13,-50,39,12,/
CCc1cccc2c1NC(=O)C2(O)N1CCCC(C)C1 (configuration not stated),6,21,24,-3,9,-6,/
C=CCc1ccc(O)c(-c2ccc(O)c(CC=C)c2)c1,34,45*,47,-49,-6,15,48*
CC1(C)C(C=C(Cl)Cl)C1C(=O)Nc1ccc(S(=O)(=O)Nc2ncccn2)cc1 (configuration not stated),2,-16,-2,25,4,2,/
CCCC(=O)Nc1sc2c(c1C(=O)Nc1ccccn1)CCCC2,25,45*,25,8,26,7,23
CC(C)(C)c1ccc(C(=O)NC(=S)N2CCCCCC2)cc1,38,38,47,22,34,37,/
Cc1cc(SCC(=O)NC(=O)NCc2ccco2)nc2ccccc12,32,43*,48,/,11,8,35*
CC(C)(C)c1ccc(/C=C/C(=O)c2ccc(NC3=NCCCS3)cc2)cc1,26,43*,35,13,8,/,35*
COc1ccc(OC)c(N=C(N)N=C(N)N)c1,-4,7,8,/,-6,0,/
Cn1c(SC2=CS(=O)(=O)c3ccccc32)nc2ccccc21,30,44*,33,-14,27,0,30
O=C(NC1CCCCC1)C(c1ccccc1)N(Cc1cccnc1)C(=O)c1csnn1 (configuration not stated),2,4,17,14,25,-1,/
Cc1c(Cl)cccc1NC(=O)c1cccc(OC(F)F)c1,35,47*,46,16,26,4,48*
C=CCN(c1ccc(C(=O)NCCCn2ccnc2)cc1)S(C)(=O)=O,-6,11,6,8,1,9,/
COc1cc(NC(=O)c2cc(-c3ccccc3Cl)on2)cc(OC)c1OC,13,45*,40,7,39,13,23
Cc1ccc(F)cc1NC(=O)CSc1nnc(CNC(=O)c2ccco2)n1C,8,15,16,-1,6,-5,/
CN1N=C(c2ccc(Cl)cc2)CC(c2ccc(Cl)cc2)C1=O (configuration not stated),12,42*,40,0,25,-2,29
Cc1nn(-c2ccc3ccccc3c2)c(=O)c2ccccc12,35,40*,40,4,6,11,28

# Bioassay records as filed in PubChem.
